± gives the standard deviation. Over roughly 8,200 sequences, “pre-steady-state target cleavage rate” has its median near 0.024; the highest 2% begin near 1.3. The list comes from a sample in which the highest values are over-represented; it also holds similar and randomly drawn sequences.
Test system: MIWI (PIWIL1) piRISC loaded with L1MC piRNA (30 nt)
Assay: pre-steady-state target cleavage rate (min^-1); MIWI and MILI are mouse PIWI proteins and EfPiwi is from a freshwater sponge; tags in brackets are library labels; higher = faster piRNA-guided slicing of the target
Details: guide: L1MC piRNA 5'p-UAACUAAAUACUAUGCAAGCUGUAGGUCCU
Description: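 Cleave-'n-Seq: a library of target RNAs (target site embedded in constant flanks, ACAGCATTCCGCGTTAGTGATATCCG... 5' flank; DNA-blocked outside the site) at 0.1 nM was incubated with 1 nM active mouse MILI or MIWI piRISC (synthetic 5'-monophosphorylated piRNA guide) with or without 500 nM mouse GTSF1 at 33 °C for 1 min to 16 h. Uncleaved targets were sequenced and normalised to non-target controls, and the pooled three trials were fitted to a burst-and-steady-state model to give the pre-steady-state cleavage rate (min^-1; k3 is constrained to at most 1e-4). Sequence is the target site only; target names encode pairing extent (gX:gY) and contiguous / 1-mismatch / 2-mismatch / bulge geometry. Fits with R² ≤ 0 are excluded.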

[1] = auxiliary factor: 500 nM mouse GTSF1
[2] = auxiliary factor: none (no GTSF1)

| Sequence | pre-steady-state target cleavage rate [1] | pre-steady-state target cleavage rate [2] |
| --- | --- | --- |
| UGGACCAUGAGCUUGCAUAGUAUUUACAAA | 0.159 ± 0.021 | 0.00423 ± 0.0026 |
| UCCUGGAUGUCCUUGAAUAGUAUUUAGUUA | 0.0223 ± 0.0065 | 0.00268 ± 0.0026 |
| UCGACCAACAGCUUGCAUAGUAUUUAGAUA | 0.54 ± 0.029 | 0.0297 ± 0.0066 |
| UCGACCUACAGCUUGCAUAGUUAAUUCAAA | 0.538 ± 0.15 |  |
| AGAGACCUACAGCUUGCAUAGUAUUUAGUUA | 1.46 ± 0.067 | 0.091 ± 0.017 |
| UCCUCCUACAGCUUGUAUAGUAUUUAGUUA | 1.38 ± 0.042 | 0.0427 ± 0.008 |
| UCCACCAACAGCUAGCAUAGUAUUUAGUUA | 0.97 ± 0.033 | 0.0197 ± 0.0045 |
| UCCUCCUACAGCUUGCAAAGUAUUUAGUUA | 1.14 ± 0.039 | 0.0317 ± 0.0066 |
| UCCUGGAUGAGCUUGCAUAGUAUUCUAGUUA | 0.28 ± 0.036 | 0.0103 ± 0.0031 |
| UCCUGGAAGAGCUUCCAUAGUAUUUAGUUA | 0.255 ± 0.058 |  |
| UCCUGGAUGAGCUUGCAUAGUAUAUACAAA | 0.00918 ± 0.0054 |  |
| UCCACCUACAGCUUGGAAAGUAUUUAGUUA | 1.01 ± 0.03 | 0.00576 ± 0.0018 |
| UGGACCUACCGCUUGCAUAGUAUUUAGUUA | 1.57 ± 0.11 | 0.0558 ± 0.0098 |
| UCCUGGAACAGCUUGCAUGUAUUUAGUUA | 0.103 ± 0.015 | 0.00591 ± 0.0032 |
| UCCUGGAUGUCGAACGUUUGUAUAUAGUUA | < 0.0001 |  |
| UCCACCUACAGCUUGGUAAGUAUUUAGUUA | 0.0619 ± 0.011 |  |
| UCCUGGAUGUGCUUGGAUAGUAUAUAGUUA | 0.0799 ± 0.017 | 0.0106 ± 0.0049 |
| UCCUGGAUCAGCUUGCUUAGUUUUUAGUUA | 0.0882 ± 0.01 | 0.0125 ± 0.0034 |
| AGGACCUACAGCUUCGCAUAGUAUUUAGUUA | 1.27 ± 0.071 | 0.0296 ± 0.0087 |
| UCGACCUACAGGUUGCAUAGUAUUUACUUA | 0.296 ± 0.04 | 0.025 ± 0.0051 |
| UCCUGGAUGUGCUUGCAAAGUUUUUAGUUA | 0.00751 ± 0.0037 | 0.00575 ± 0.002 |

| Sequence | pre-steady-state target cleavage rate [1] | pre-steady-state target cleavage rate [2] |
| --- | --- | --- |
| UCGACCCUACAGCUUGCAUAGUAUUUAGUUA | 1.33 ± 0.061 | 0.0734 ± 0.012 |
| UCCUCCUACAGCUUGCAUACUAUUUACUUA | 0.197 ± 0.023 | 0.018 ± 0.0033 |
| AGGUGGUACAGCUUGCAUAGUAUUUAGUUA | 1.36 ± 0.057 | 0.0811 ± 0.015 |
| UGGACCUACAGCUUGAAUAGUAUUUAGUUA | 1.63 ± 0.08 | 0.0423 ± 0.0078 |
| UCCACCUACAGCUUGCAUAAUAUUUAGUUA | 0.552 ± 0.049 | 0.0203 ± 0.0032 |
| UCCACCUACAGCUUGCAUAGUAUUUAGUA | 0.445 ± 0.043 | 0.00981 ± 0.0037 |
| UCCUGCUACAGCUUGCAUAGUAUAUUGUUA | 0.377 ± 0.037 | 0.0123 ± 0.0026 |
| UCGACCUACAGCUUGCAUAGUUAUUACAAA | 0.115 ± 0.035 |  |
| UGGACCUAGAGCUUGCUUAGUAUUUAGUUA | 1.18 ± 0.095 | 0.0321 ± 0.0069 |
| UCCUGUUACAGCUUGCAUAGUAUUUAGUUA | 1.28 ± 0.058 | 0.0747 ± 0.013 |
| UCCUGCAACAGCUUGGAUAGUAUUUAGUUA | 1.24 ± 0.1 | 0.0688 ± 0.012 |
| UCCACUCUACAGCUUGCAUAGUAUUUAGUUA | 0.884 ± 0.029 | 0.0688 ± 0.012 |
| UCGAGCUACAGCUUGCUUAGUAUUUAGUUA | 1.19 ± 0.053 | 0.0376 ± 0.0079 |
| UCCUGGAUGUCGAACGUAUCUAAUUAGUAA |  | < 0.0001 |
| UCCACCUCCAGCUUGCAUAGUAUUUAGUUA | 0.89 ± 0.033 | 0.0442 ± 0.0078 |
| UCCACCUACAGGUUGCAUAGUAUUUAGUAA | 0.866 ± 0.1 | 0.0134 ± 0.0028 |
| UGGAGGUACAGCUUGCAUAGUAUUUAGUUA | 1.35 ± 0.064 | 0.0828 ± 0.015 |
| UGGACCAACAGCUUGCAUAGUAUUUACUUA | 0.299 ± 0.018 | 0.0367 ± 0.0063 |
| UCCUCCUUACAGCUUGCAUAGUAUUUAGUUA | 1.3 ± 0.052 | 0.0583 ± 0.011 |
| UCGACCUACGCUUGCAUAGUAUUUAGUUA | 1.45 ± 0.052 | 0.0463 ± 0.0093 |
| AGGACCUACAGCUUGCAUAGUAUAAAGAAA | 0.434 ± 0.077 |  |

| Sequence | pre-steady-state target cleavage rate [1] | pre-steady-state target cleavage rate [2] |
| --- | --- | --- |
| UCCUGCUACAGCUUGCUAUAGUAUUUAGUUA | 0.0317 ± 0.011 |  |
| UCCUGCUACAGCUUGCAUAGUUAUUUAGUUA | 0.073 ± 0.013 | 0.00386 ± 0.0025 |
| UCCUGGAACAGCUUGCGUAGUAUUUAGUUA | 1.43 ± 0.087 | 0.0397 ± 0.0099 |
| UCCUCCAUCAGCUUGCAUAGUAUUUAGUUA | 0.739 ± 0.027 | 0.0679 ± 0.013 |
| UCGACCUACAGUUUGCAUAGUAUUUAGUUA | 1.37 ± 0.054 | 0.0619 ± 0.0092 |
| UCCUCCUACAGCUCGCAUAGUAUUUAGUUA | 1.31 ± 0.051 | 0.0488 ± 0.0093 |
| UCCACCUACAGCUUCCAUAGUAUUUACAAA | 0.0165 ± 0.008 |  |
| UCCUGGAACAGCUUGCAUAAUAUUUAGUUA | 0.559 ± 0.045 | 0.0418 ± 0.0079 |
| UCCUGGAACACCUUGCAUAGUUUUUAGUUA | 0.148 ± 0.023 | 0.0142 ± 0.0044 |
| UGGAGCUACAGCUUGCAUAGUAUUUAGUAA | 0.953 ± 0.06 | 0.0465 ± 0.0085 |
| UCCUGGAUCUGCUUGCAUUGUAUUUAGUUA | 0.228 ± 0.037 | 0.0147 ± 0.0049 |
| UCCUGAUACAGCUUGCAUAGUAUUUAGUUA | 1.15 ± 0.046 | 0.0816 ± 0.017 |
| UCGACCUACAGCAUGCUUAGUAUUUAGUUA | 0.915 ± 0.057 | 0.0113 ± 0.0023 |
| UCCUGGAUGUCGAACCAUACUAAUUAGUUA |  | < 0.0001 |
| AGGACCUACAGCUUGCAUAGAAUUUAGUUA | 0.559 ± 0.044 | 0.0408 ± 0.011 |
| UCCACCGUACAGCUUGCAUAGUAUUUAGUUA | 1.18 ± 0.054 | 0.0628 ± 0.012 |
| UCGACCUACAGCUUGCUUAGUAUUUAGUAA | 1.02 ± 0.068 | 0.0176 ± 0.005 |
| UCGACCUACAGGUUGCAAAGUAUUUAGUUA | 1.33 ± 0.054 | 0.0193 ± 0.0046 |
| UGGACCUUACAGCUUGCAUAGUAUUUAGUUA | 1.58 ± 0.095 | 0.0853 ± 0.016 |
| UGGACCUACAGCUUUGCAUAGUAUUUAGUUA | 1.43 ± 0.11 | 0.0449 ± 0.011 |
| UCCACCUAGAGCUUGCAUAGUAUUUAGAUA | 0.178 ± 0.032 | 0.00955 ± 0.0025 |

| Sequence | pre-steady-state target cleavage rate [1] | pre-steady-state target cleavage rate [2] |
| --- | --- | --- |
| UCCUGCUACAGCUUGCAUAGUCUUUAGUUA | 0.279 ± 0.034 | 0.0195 ± 0.0047 |
| UGGACCUGCAGCUUGCAUAGUAUUUAGUUA | 1.57 ± 0.099 | 0.0683 ± 0.013 |
| ACCACCUACAGCUUGCAUAGUAUUUAGUUA | 1.16 ± 0.056 | 0.0927 ± 0.017 |
| UCCUGCUACAGCUUGCCUAGUAUUUAGUUA | 0.886 ± 0.057 | 0.0207 ± 0.0037 |
| UCCACCUACACCUUGCAUAGUAUAUAGUUA | 0.543 ± 0.068 | 0.025 ± 0.0054 |
| UGGAGCCUACAGCUUGCAUAGUAUUUAGUUA | 1.41 ± 0.1 | 0.0757 ± 0.013 |
| UCGUGCUACAGCUUGCAUAGUAUUUAGUUA | 1.38 ± 0.059 | 0.0704 ± 0.012 |
| UCCUGGAACAGGUUGCAUAGUAUUUACUUA | 0.164 ± 0.023 | 0.0109 ± 0.0022 |
| UGGACCUACAGCUUGCAUGGUAUUUAGUUA | 1.38 ± 0.079 | 0.0478 ± 0.01 |
| UCCACCUACAGCUUGCAUAGUAUUAAGAAA | 0.351 ± 0.054 |  |
| UCCUGGUACAGCUUGGUUAGUAUUUAGUAA | 0.412 ± 0.079 | 0.0101 ± 0.0031 |
| UGGACGUACAGCUUGCAUAGUAUUAAGUUA | 0.721 ± 0.069 | 0.0383 ± 0.0073 |
| UCGACCUACAGCUUGGAUAGUAUUUACAAA | 0.179 ± 0.036 |  |
| UGGAGCUACAGCAUGCAUAGUAUUUAGUUA | 1.14 ± 0.042 | 0.0429 ± 0.0078 |
| AGGACCUACACCUUGGAUAGUAUUUAGUUA | 0.817 ± 0.061 | 0.0497 ± 0.0086 |
| UCGAUCUACAGCUUGCAUAGUAUUUAGUUA | 1.61 ± 0.05 | 0.072 ± 0.013 |
| UCCAGCUACAGCUUGCAUAGUAAUUAGUUA | 0.475 ± 0.038 | 0.0163 ± 0.0027 |
| AGGACCUACAGCUUGCGAUAGUAUUUAGUUA | 0.108 ± 0.026 |  |
